Screens (PubChem BioAssay)
TDP43 rescue = qHTS of TDP-43 Inhibitors; Potency, µM (titrated, usually from 46.1 µM), actives largely listed as activators; actives 1.8% (n = 410,000); AID 652104, 2013; TDP-43 expressing yeast growth rescue, BacTiter-Glo, 24 h; further: nearly all actives have a fitted effect of over 50% in size
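Yeast expressing TDP-43 (pregrown in raffinose, seeded at OD600=0.02 in galactose medium) exposed to compounds 24 hr at 30 deg C. Growth read by BacTiter-Glo luminescence; rescue of toxicity appears as increased signal.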
pAkt inh = HTS Assay for Inhibitors of Akt Phophorylation: Primary Screen; activity change, % for hits at 50 µM; actives 0.32% (n = 360,000); Neuro2A IGF-stimulated pAkt S473 HTRF, 20 min; active compounds read low; in the data active means activity change below about -80%; inconclusive means mostly about -51% to -80%
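Single-point screen (50 µM final compound) in Neuro2A cells stimulated 20 min with 6 nM IGF at 37 deg C. After lysis, Ser473-phosphorylated Akt read by HTRF (ex 330 nm, em 615/665 nm) as the 665/615 ratio.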
aSyn rescue = qHTS of alpha-syn Inhibitors | Yeast expressing alpha-synuclein, growth rescue, BacTiter-Glo, 24 h | Potency, µM (top dose mostly 46.1 µM), actives largely listed as activators | actives 0.14% (n = 370,000) | AID 652106, 2013; further: nearly all actives have a fitted effect of over 65% in size
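Galactose-induced alpha-syn yeast (OD600=0.02, raffinose-pregrown) + pinned cpd, 24 hr, 30 deg C; growth by BacTiter-Glo luminescence. Growth restoration scores as activation.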
CCT chaperon mod = High-Throughput Screening for Modulators of Cytosolic Chaperonin Activity; purified chaperonin ATPase assay, HTRF ADP detection, 30 min; activity change, % (no concentration beside the values), hits read low; actives 0.3% (n = 360,000); in the data active means activity change below about -30%
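Nucleotide hydrolysis assay: TRiC at 20–40 nM final (set by batch activity) with 10 uM ATP, 30 min at 37 °C, in presence of 76 uM compound. Detection by competitive ADP HTRF, 30 min ambient.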
Anesthetic bind = qHTS Assay for Identification of Novel General Anesthetics; Ferritin light chain (Equus caballus), P02791; apoferritin/1-aminoanthracene competitive binding, fluorescence; Potency, µM (top dose mostly 77.5 µM), usual class: inhibitors; actives 0.074% (n = 350,000); AID 485281, 2010; further: nearly all actives have a fitted effect of over 20% in size
Target sequence (P02791 2-175 limits assumed): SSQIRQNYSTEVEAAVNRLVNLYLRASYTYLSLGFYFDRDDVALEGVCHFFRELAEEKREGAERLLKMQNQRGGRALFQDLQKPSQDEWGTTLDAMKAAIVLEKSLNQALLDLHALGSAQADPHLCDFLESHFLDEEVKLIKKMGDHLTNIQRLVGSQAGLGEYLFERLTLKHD
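Probe: 1-aminoanthracene (50% saturated, PBS). Protein: horse-spleen apoferritin, 10 uM. Incubation: 10 min, room temperature. Detection: 380 nm excitation, 535 nm emission. Analysis: normalized response, four-parameter Hill.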
Mito fusion act = qHTS Assay for Small Molecule Inhibitors of Mitochondrial Division or Activators of Mitochondrial Fusion | S. cerevisiae fusion-defective mutant growth rescue, CellTiterGlo 48 h | Potency, µM (top dose mostly 46.1 µM), hits mostly activators | actives 0.23% (n = 320,000) | AID 485298, 2010; further: nearly all actives have a fitted effect of over 45% in size
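Read-out: ATP-based luminescence (CellTiterGlo, 10 min ambient) reporting growth of fusion-defective ts yeast after 48 hours at 37C on glycerol/ethanol YPEG medium in the presence of compound.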
Large screens that a line does not name were inactive; ! = not active in a repeat. An excerpt weighted towards active compounds, which were near 2.5% of everything screened. Unless noted, the call rests on the fitted dose curve; in most records, active means well fitted curve in the direction sought with a large enough effect; inconclusive means small, poorly fitted or top-dose-only effect, or another doubt; inactive means no such curve, though single readings can be large; an effect the other way counts as inactive or inconclusive.

O=C(CSc1nc2ccccc2s1)c1cc2ccccc2o1	CCT chaperon mod -62.9, Anesthetic bind inconclusive (no result: pAkt inh)
O=C1c2ccccc2C(=O)N1c1ccc(S(=O)(=O)N2CCOCC2)cc1	none (no result: TDP43 rescue, pAkt inh, CCT chaperon mod, Anesthetic bind, Mito fusion act)
Cc1cc(Nc2ccc(C(C)C)cc2)n2ncnc2n1	TDP43 rescue 11µM
CCc1ccc(NC(=O)Cn2c(SCc3ccc(C)cc3)nc3ccncc32)cc1	none (no result: TDP43 rescue, pAkt inh, CCT chaperon mod, Anesthetic bind, Mito fusion act)
Cc1cc(C)c(C#N)c(Sc2ccc(N)cc2)n1	Mito fusion act inconclusive
O=[N+]([O-])c1ccccc1S(=O)(=O)NCc1ccccn1	none (no result: TDP43 rescue, pAkt inh, CCT chaperon mod, Anesthetic bind, Mito fusion act)
Cc1nc(CNS(=O)(=O)c2ccc3ccccc3c2)cs1	TDP43 rescue 14µM
COc1ccc(S(=O)(=O)n2c([N+](=O)[O-])cnc2C)cc1OC	none
C[C@@]12CC[C@@H]3c4ccc(O)cc4CC[C@H]3[C@H]1CC[C@H]2O	none (no result: TDP43 rescue, pAkt inh, aSyn rescue, CCT chaperon mod, Mito fusion act)
Cc1ccc(S(=O)(=O)N(C)c2ccc(NS(C)(=O)=O)cc2)cc1	pAkt inh -120%
C[C@]12CC[C@@H]3c4ccc(O)cc4CC[C@H]3[C@@H]1CC[C@@H]2O	TDP43 rescue inconclusive, Mito fusion act 23µM!
Cc1cc(C(=O)Nc2cccc3c2O[C@@H](CN(C)S(C)(=O)=O)[C@H](C)CN([C@@H](C)CO)C3=O)n(C)n1	CCT chaperon mod -32 (no result: Anesthetic bind, Mito fusion act)
Cc1ccccc1-c1cc2nc(OCC3CCCO3)n(C)c(=O)c2s1 (stereo not drawn)	TDP43 rescue inconclusive (no result: Anesthetic bind, Mito fusion act)
CCC(C)NC(=O)CSc1c2c(nc3cc(Cl)ccc13)CCCC2 (stereo not drawn)	none (no result: pAkt inh, aSyn rescue, CCT chaperon mod, Mito fusion act)
O=C(c1ccccc1)c1c[nH]c(C(=O)NCc2cccnc2)c1	pAkt inh -100%
CC(=O)c1ccc(N2CCN(C(=O)Nc3ccc(Cl)cc3)CC2)cc1	none
Cc1cc(Cl)ccc1OCC(=O)N1CCC(c2nc3ccccc3o2)CC1	TDP43 rescue inconclusive (no result: pAkt inh, aSyn rescue, CCT chaperon mod, Mito fusion act)
Clc1ccc(-c2nn3cnnc3s2)c(Cl)c1	TDP43 rescue 18µM
O=C(Cc1ccc(F)cc1)OCN1C(=O)c2ccccc2C1=O	TDP43 rescue inconclusive
COc1ccc(/C=C/C(=O)c2ccc(C)c([N+](=O)[O-])c2)cc1O	TDP43 rescue 22µM
CC(=O)c1nn(-c2ccc(OC(F)(F)F)cc2)nc1Nc1ccc(Cl)cc1	none (no result: pAkt inh, aSyn rescue, CCT chaperon mod, Mito fusion act)
CC(=O)c1ccc(NC(=O)CN2CCN(c3ccccc3)CC2)cc1	CCT chaperon mod -34
COc1cc2c(NC3CCN(C)CC3)nc(N3CCCN(C)CC3)nc2cc1OCCCCCN(C)C	none (no result: TDP43 rescue, pAkt inh, CCT chaperon mod, Anesthetic bind, Mito fusion act)
COCCCNc1nc(NCc2ccccc2OC)c2cnn(C)c2n1	none (no result: pAkt inh, aSyn rescue, CCT chaperon mod, Mito fusion act)
COc1ccc(C(=O)O/N=C2\C(=O)N(C)c3ccccc32)cc1	TDP43 rescue 4µM, aSyn rescue 5.6µM (no result: Anesthetic bind, Mito fusion act)
O=C1C=C(c2cccc(Cl)c2O)C[C@@H](c2ccc3c(c2)OCO3)C1	TDP43 rescue 3.5µM, aSyn rescue inconclusive, Mito fusion act 11µM (no result: Anesthetic bind)
C=C1C=C(C(F)F)n2ncc(C(=O)NCc3ccc(OC)c(OC)c3)c2N1	none (no result: TDP43 rescue, pAkt inh, CCT chaperon mod, Anesthetic bind, Mito fusion act)
CCOC(=O)c1cccc(NS(=O)(=O)c2ccc3[nH]c4c(c3c2)CCCC4)c1	none (no result: pAkt inh, aSyn rescue, CCT chaperon mod, Mito fusion act)
c1nc2nc(Nc3ccc(N4CCOCC4)cc3)nc(NC3CCCCC3)c2[nH]1	none (no result: TDP43 rescue, pAkt inh, aSyn rescue, CCT chaperon mod, Mito fusion act)
c1ccc(Nc2nc(-c3cccnc3)cs2)nc1	none
Clc1ccc(-c2nn3c(-c4ccncc4)nnc3s2)c(Cl)c1	none (no result: TDP43 rescue, pAkt inh, aSyn rescue, CCT chaperon mod)
CC(NCCN(C)C)C1CCC2C3CCc4cc(O)ccc4C3CCC12C (stereo not drawn)	TDP43 rescue 0.32µM (no result: Anesthetic bind, Mito fusion act)
O=S1(=O)C2CC3C=CC2(O3)C(O)C(Cc2ccccc2)N1Cc1cccc(C(F)(F)F)c1 (stereo not drawn)	none (no result: TDP43 rescue, pAkt inh, aSyn rescue, CCT chaperon mod, Mito fusion act)
CN(C)c1ccc(N=Cc2cccc3ccccc23)cc1	none (no result: TDP43 rescue, pAkt inh, CCT chaperon mod, Anesthetic bind, Mito fusion act)
COC(=O)Cc1c[nH]c2cccc(OCC(O)CN(Cc3ccc([N+](=O)[O-])cc3)C(C)(C)C)c12 (stereo not drawn)	Anesthetic bind inconclusive
Clc1ccc(-c2n[nH]c3c2CCC3)cc1Cl	TDP43 rescue 20µM, Anesthetic bind inconclusive
CCOC(=O)C1=CCN(S(=O)(=O)c2ccccc2)C1c1ccc(Cl)cc1 (stereo not drawn)	TDP43 rescue 35µM (no result: Anesthetic bind, Mito fusion act)
S=C(Nc1ccccc1Oc1ccccc1)Nc1cccc(Cl)c1Cl	TDP43 rescue 22.4µM, Mito fusion act inconclusive
CCc1ccc(NC(=O)CCc2ccc(C)o2)cc1	Anesthetic bind inconclusive
CCC(C)c1ccc(NC(=S)N2CCN(C(=O)C3CCCO3)CC2)cc1 (stereo not drawn)	TDP43 rescue inconclusive, CCT chaperon mod -74
O=C(N/N=C/c1ccc(OCc2ccccc2)cc1)c1ccncc1	Anesthetic bind inconclusive
CCN(CCCNC(=O)c1nn(-c2ccc(OC)c(Cl)c2)c(=O)c2c1c1ccccc1n2C)c1ccccc1	none (no result: pAkt inh, aSyn rescue, CCT chaperon mod, Mito fusion act)
CCC(C)Sc1oc(-c2ccco2)nc1S(=O)(=O)c1ccc(C)cc1 (stereo not drawn)	none (no result: pAkt inh, aSyn rescue, CCT chaperon mod, Mito fusion act)
